Most compounds without a hit are left out; they make up all but 0.79% or so of the library.
AmpC detergent: inhibitors of E. coli AmpC beta-lactamase with detergent; AmpC hydrolysis of nitrocefin, absorbance 480 nm, 0.01% Triton; Potency, µM (series often up to 114 µM), hits mostly inhibitors; 0.041% of 370,000 active; further: nearly all actives have a fitted effect of over 25% in size
Target sequence (P00811 whole entry, looked up): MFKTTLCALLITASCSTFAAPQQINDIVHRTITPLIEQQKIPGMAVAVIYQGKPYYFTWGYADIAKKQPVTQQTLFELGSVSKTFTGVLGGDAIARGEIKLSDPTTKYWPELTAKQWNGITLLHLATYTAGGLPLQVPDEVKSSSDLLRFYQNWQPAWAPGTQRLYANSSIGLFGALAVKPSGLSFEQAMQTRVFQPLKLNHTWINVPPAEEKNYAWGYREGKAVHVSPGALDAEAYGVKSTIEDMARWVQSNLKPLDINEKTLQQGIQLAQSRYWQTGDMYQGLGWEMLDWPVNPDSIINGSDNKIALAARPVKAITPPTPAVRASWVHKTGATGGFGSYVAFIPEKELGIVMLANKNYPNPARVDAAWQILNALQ
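20 mM phosphate pH 7.0 + 0.01% (detergent screen) or 0.0001% Triton X-100; 5.3 nM AmpC reagent; cpd preinc 15 min RT; nitrocefin (800 uM stock) to start; A480 q20 s × 4 min; Activity was normalised to no-enzyme and no-compound control wells.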
AmpC inh no detg: inhibitors of E. coli AmpC beta-lactamase without detergent | AmpC nitrocefin hydrolysis, absorbance 480 nm, 0.0001% Triton | AID 485341 | 0.52% of 330,000 active | P00811 | Potency, µM (titrated, usually from 57.1 µM), most hits filed as inhibitors; further: nearly all actives have a fitted effect of over 20% in size
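AmpC (5.3 nM in the dispensed reagent) in 20 mM phosphate pH 7.0 with 0.01% (detergent screen) or 0.0001% Triton X-100 was preincubated with compounds for 15 min at room temperature. Nitrocefin was then added from an 800 uM solution, and hydrolysis was followed at 480 nm.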
RE007 growth inh: less growth of the S. pombe RE007 Vpr strain | Potency, µM (titrated, usually from 92.2 µM), actives largely listed as inhibitors | S. pombe RE007 Vpr strain, BacTiter-Glo ATP luminescence, 24 h | 0.21% of 360,000 active | AID 651644; active means well fitted falling curve with a large enough effect; inconclusive means small, poorly fitted or top-dose-only effect; inactive means no such curve, though single readings can be large or run the other way; further: nearly all actives have a fitted effect of over 50% in size
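Fission yeast strain RE007, carrying one chromosomally integrated HIV-1 vpr copy, was seeded at OD 0.01 in PMG+AL medium with 23 nL pinned compound. After 24 h at 30 °C and 99% humidity, viability was read by BacTiter-Glo luminescence.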
AMA1 RON2 block: disrupts binding of P. falciparum AMA1 to RON2; AlphaScreen AMA1-biotinylated RON2 peptide binding; Potency, µM (doses to about 58.2 µM), actives largely listed as inhibitors; 0.2% of 360,000 active; further: nearly all actives have a fitted effect of over 45% in size
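AMA1 (3D7) with his tag at 25 nM final met compounds first, then biotinylated RON2 peptide at 25 nM; detection used donor plus acceptor beads, 10 µg/mL apiece, read by AlphaScreen after 30 min at room temperature.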
Of the large screens only hits and unclear results are named; the others gave an inactive call. Unless noted, the call rests on the fitted dose curve; in most records, active means well fitted curve in the direction sought with a large enough effect; inconclusive means small, poorly fitted or top-dose-only effect, or another doubt; inactive means no such curve, though single readings can be large; an effect the other way counts as inactive or inconclusive.

CN(C)c1ccc(C(=S)Nc2ccccc2)cc1	none
COc1ccc(C)cc1NCc1ccc(OC)c(C)c1OC	AMA1 RON2 block 28µM
Cc1cccc(NC(=O)c2cnc3sccn3c2=O)c1C	AmpC detergent inconclusive, AmpC inh no detg 2.8µM (no result: RE007 growth inh, AMA1 RON2 block)
CCn1ncc(Br)c1C(=O)Nc1ccc(F)cc1F	AmpC inh no detg 0.32µM
Nc1cccnc1Sc1cccc(Cl)c1	RE007 growth inh 18µM
C=C(C)Cn1c(SCC(=O)c2ccc(OC)cc2)nc2sc3c(c2c1=O)CCCC3	none (no result: AmpC inh no detg, RE007 growth inh, AMA1 RON2 block)
CC(=O)N(C1=C(Cl)C(=O)c2ccccc2C1=O)C1CCCCC1	RE007 growth inh 6.3µM
CN(C)S(=O)(=O)c1cccc2c1C(=O)c1ccccc1C2=O	none
CCOc1ccc(-c2cn3c(n2)sc2cc(C(=O)N4CCCC(C)C4)ccc23)cc1 (configuration not stated)	none (no result: AmpC inh no detg, RE007 growth inh, AMA1 RON2 block)
CCOC(=O)c1c(C)n(-c2ccccc2)c2ccc(OC(=O)c3ccccc3NC(=O)C(C)(C)C)cc12	none (no result: AmpC inh no detg, RE007 growth inh, AMA1 RON2 block)
COc1ccc(NC(=O)CSc2nnc(-c3ccccn3)n2N)cc1Cl	none
NS(=O)(=O)c1cccc(NC(=O)CSc2nc3ccccc3c(=O)n2CCCN2CCOCC2)c1	AmpC inh no detg 32µM
CC(C)(C)OC(=O)N1CCC(c2c(C(=O)Nc3ccc4c(c3)OCCO4)cnn2-c2ccc(F)cc2)CC1	none (no result: AmpC inh no detg, RE007 growth inh, AMA1 RON2 block)
O=C(/C=C/c1ccc(O)c(O)c1)c1ccccc1O	RE007 growth inh inconclusive
COc1ccc(C(=O)CCN2CCN(c3ccc(OC)cc3)CC2)cc1	RE007 growth inh inconclusive
CC1CN(C(=O)c2cc3c(=O)n4ccccc4nc3n2C)CC(C)O1 (configuration not stated)	AMA1 RON2 block 11µM
CCN(c1ccccc1)C(CNS(=O)(=O)c1ccccc1)c1ccccc1 (configuration not stated)	none (no result: AmpC inh no detg, RE007 growth inh, AMA1 RON2 block)
CCCCNC(=O)COC(=O)c1c2c(nc3ccccc13)/C(=C/c1cccs1)CC2	AmpC inh no detg 25µM
CCCCNC(=O)COC(=O)c1c2c(nc3ccccc13)CCC2	none
c1ccc(CCNc2ccnc3cc4ccccc4cc23)cc1	AmpC inh no detg 17.8µM
COc1ccccc1NC(=O)c1sc2ncn(Cc3ccc(C)cc3)c(=O)c2c1C	AmpC inh no detg 0.32µM
CCOc1ccc(C2C(=O)N(C3CCCCCC3)CC(=O)N2Cc2ccc(C)cc2)cc1OC (configuration not stated)	none (no result: AmpC inh no detg, RE007 growth inh, AMA1 RON2 block)
COc1ccc(S(=O)(=O)N2CCCC2CNC(=O)C(=O)NCc2ccccc2)cc1 (configuration not stated)	AmpC detergent inconclusive, AmpC inh no detg 32µM
O=C1C=CC(=O)N1c1cccc(-c2ccccc2)c1	RE007 growth inh 2.5µM
Cc1cc(N)ccc1N1CCCC1	AMA1 RON2 block 16µM
CN1C(=O)/C(=C\c2ccc(N(C)C)cc2)OC1=S	AmpC detergent inconclusive
Oc1cc2c(cc1O)C1c3ccc(O)c(O)c3OCC1(O)C2 (configuration not stated)	AMA1 RON2 block 2µM
Cn1c(NN=O)nc2ccccc21	none
O=C(CN1c2ccccc2Sc2ccccc21)NNC(=S)Nc1ccc(Cl)cc1Cl	AmpC inh no detg 15.8µM
COc1ccc2nc(/C(C#N)=C\c3ccc(Oc4ccc([N+](=O)[O-])cn4)cc3)[nH]c2c1	AmpC inh no detg inconclusive
CC(=O)Oc1ccc(N2C(=O)C3C4C=CC(CO)(O4)C3C2=O)cc1 (configuration not stated)	AmpC detergent inconclusive, RE007 growth inh 7.9µM
Cn1c(N=Nc2ccccc2)nc2ccccc21	RE007 growth inh 16µM
CCCc1nc(SC2CCCC2)c2c(=O)n(C)c(=O)n(C)c2n1	AmpC detergent inconclusive, AmpC inh no detg 35.5µM
COc1ccc(-c2cc(C(=O)Nc3cc(OC)cc(C(=O)Nc4cccc(C(F)(F)F)c4)c3)[nH]n2)cc1	AmpC inh no detg 28µM
Cc1ccc(CSc2nnc3c(n2)OC2(Nc4ccccc4-3)C(=O)Nc3ccc(F)cc32)cc1 (configuration not stated)	AmpC inh no detg inconclusive
Cn1cnnc1SCC(=O)Nc1nc(-c2ccccc2)cs1	AmpC detergent 79.4µM
CCOC(=O)c1[nH]c2ccccc2c1NC(=O)c1ccc(OC)c(OC)c1	none (no result: AmpC inh no detg, RE007 growth inh, AMA1 RON2 block)
COc1ccc(Nc2ccnc3ccccc23)cc1	none
Cc1cccc(C(=O)NCC(c2cccs2)S(=O)(=O)c2cccs2)c1 (configuration not stated)	none (no result: AmpC inh no detg, RE007 growth inh, AMA1 RON2 block)
O=C1C2C3C=CC(CNS(=O)(=O)c4ccccc4)(O3)C2C(=O)N1c1ccc(Cl)cc1 (configuration not stated)	RE007 growth inh 3.2µM
CN(C)c1ccc(C=C2C=CC=C2)cc1	AMA1 RON2 block 22µM (no result: AmpC detergent, AmpC inh no detg)
O=C(/C=C/c1cccc([N+](=O)[O-])c1)Nc1cccc(NC(=O)c2ccco2)c1	AmpC detergent inconclusive, AmpC inh no detg 3.2µM
CC[n+]1c(/C=C/c2ccc(N(C)C)cc2)ccc2ccccc21	AmpC detergent inconclusive, RE007 growth inh 13µM, AMA1 RON2 block inconclusive
COc1ccc(C(=O)CCN2CCCCCC2)cc1	RE007 growth inh 7.08µM
CC(=O)N1CCc2c(sc3c2c(=O)n(CCc2ccccc2)c(=O)n3Cc2ccccc2C)C1	none (no result: AmpC inh no detg, RE007 growth inh, AMA1 RON2 block)
CCCCNc1sc(S(=O)(=O)CC)nc1S(=O)(=O)c1ccc(C)cc1	none (no result: AmpC inh no detg, RE007 growth inh, AMA1 RON2 block)
CC[N+]1(C)CCC(O)(/C=C/c2ccccc2)C(C(=O)/C=C/c2ccccc2)C1 (configuration not stated)	RE007 growth inh 8.9µM (no result: AmpC detergent, AmpC inh no detg)
COc1ccc(NC(=O)c2c(-c3ccccc3)c(-c3ccccc3)nn(C)c2=O)c(OC)c1	none (no result: AmpC inh no detg, RE007 growth inh, AMA1 RON2 block)
Cc1cc(C)c(NC(=O)CSc2nnc(-c3ccccn3)n2N)c(Cl)c1	AMA1 RON2 block 17.8µM
CN1C=C/C(=C\c2cc[n+](C)c3ccccc23)c2ccccc21	AmpC detergent inconclusive, RE007 growth inh 3.2µM
O=[N+]([O-])/C=C/c1cn(Cc2ccc(F)cc2)c2ccccc12	AmpC detergent inconclusive, AmpC inh no detg 18µM
O=[N+]([O-])c1ccc(Sc2nc3ccccc3o2)c([N+](=O)[O-])c1	AmpC detergent inconclusive, RE007 growth inh inconclusive, AMA1 RON2 block 26.7µM
O=C(C=Cc1ccccc1O)c1ccccc1O	RE007 growth inh 35µM (no result: AmpC detergent, AmpC inh no detg)
O=C(/C(=N\Nc1ccccc1)Sc1nnnn1-c1ccccc1)c1ccccc1	AmpC detergent inconclusive, AmpC inh no detg 1.1µM
CCCCC(=O)NC(=S)NNC(=O)c1ccc(OC)cc1	AmpC detergent 35µM, RE007 growth inh inconclusive
O=C1N=c2ccccc2=C1c1sc(NS(=O)(=O)c2ccccc2)nc1O	none
O=C1/C(=C/c2cccs2)CCC/C1=C\c1cccs1	AMA1 RON2 block 11.2µM
CC(=O)/C=C/c1ccc2ccccc2n1	RE007 growth inh 25.1µM
Cc1ccc2nc(/C(C#N)=C\c3ccc(Oc4ccc([N+](=O)[O-])cn4)cc3)[nH]c2c1	AmpC inh no detg 28µM
COCCn1c(SCC(=O)c2c[nH]c3ccccc23)nc2cc(C(=O)NCC(C)C)ccc2c1=O	none (no result: AmpC inh no detg, RE007 growth inh, AMA1 RON2 block)
COc1ccc(CN(C(=O)Nc2ccccc2)c2ccccn2)cc1OC	none (no result: AmpC inh no detg, RE007 growth inh, AMA1 RON2 block)

From PubChem
